Compound activity deposited in PubChem by Emory University Molecular Libraries Screening Center.
This excerpt belongs to a sample that is enriched for hits.
14-3-3 PPI – modulators of 14-3-3 gamma protein binding, primary screen, biochemical, fluorescence polarization | 14-3-3 protein gamma (Homo sapiens), P61981 | 160,000 tested, 0.19% active | inhibition, % at 40 µM | FP, 14-3-3gamma / TMR-pS259-Raf peptide binding; in the data active means inhibition above about 30%
Target sequence (P61981 whole entry, looked up): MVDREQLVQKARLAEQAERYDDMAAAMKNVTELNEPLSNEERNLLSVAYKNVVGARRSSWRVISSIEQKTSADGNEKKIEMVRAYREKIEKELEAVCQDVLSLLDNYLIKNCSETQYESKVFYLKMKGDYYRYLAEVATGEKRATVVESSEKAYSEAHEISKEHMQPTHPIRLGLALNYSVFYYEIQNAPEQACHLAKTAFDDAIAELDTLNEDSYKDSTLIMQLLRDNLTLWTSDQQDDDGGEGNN
Large screens that a line does not name were inactive.

CC(C)(C)NC(=O)CCS(=O)(=O)c1cc(Br)cc2c1N(C(=O)C1CC1)CC2	none
COc1ccc(CCn2c(=S)[nH]c3cc(C(=O)N4CCCC4)ccc3c2=O)cc1OC	none
CCOC(=O)Cc1ccc(N(Cc2ccccc2Cl)S(=O)(=O)c2ccc(F)c(C)c2)cc1	none
COc1cc(C=C2N=C(SC)SC2=O)cc(OC)c1OC	none
COC(=O)c1sc(NC(=O)C(F)(F)F)c(C(=O)OC)c1C	none
Cc1ccc(CSc2nnc3c(n2)OC(c2ccccn2)Nc2ccccc2-3)cc1 (stereo not drawn)	none
CC(=O)c1ccc(NC(=O)c2ccc([N+](=O)[O-])c(C)c2)cc1	none
Oc1ccc(Br)c(C(Nc2ccccn2)c2ccc3cccnc3c2O)c1 (stereo not drawn)	none
CCCSc1nnc2c(n1)OC(C1CC=C(C)CC1C)Nc1ccccc1-2 (stereo not drawn)	none
COC(=O)C1=C(C)NC(=O)NC1c1cc(OC)c(OC)cc1OC (stereo not drawn)	none
C=CCSc1nnc2c(n1)OC(c1ccc(C(=O)OC)cc1)Nc1ccccc1-2 (stereo not drawn)	none
CN(c1ccc(Br)cc1)S(=O)(=O)c1ccc2[nH]cc(C(=O)NCc3ccccn3)c(=O)c2c1	14-3-3 PPI 147
C=CCSc1nnc2c(n1)OC(c1ccc([N+](=O)[O-])cc1)Nc1ccccc1-2 (stereo not drawn)	none
C=CCOc1cccc(C2Nc3ccccc3-c3nnc(SC)nc3O2)c1 (stereo not drawn)	14-3-3 PPI 134
COc1ccc(CCn2c(=S)[nH]c3c(sc4ccc([N+](=O)[O-])cc43)c2=O)cc1OC	none
CCn1c(CSc2nccn2C)nc2cc(C(=O)O)ccc21	14-3-3 PPI 57
O=C1CCN(C(=O)c2ccccc2)c2cc3ccccc3cc21	none
CCc1ccc(NS(=O)(=O)c2ccc3[nH]cc(C(=O)NCc4ccccn4)c(=O)c3c2)cc1	14-3-3 PPI 172
C=CCN(c1ccccc1)S(=O)(=O)c1ccc2[nH]cc(C(=O)NCc3ccccn3)c(=O)c2c1	none
Cc1ccc(CSc2nnc3c(n2)OC(c2cccc(C)n2)Nc2ccccc2-3)cc1 (stereo not drawn)	14-3-3 PPI 32
COc1ccc2c(c1)sc1nc(-c3cc4cc(Br)ccc4oc3=O)cn12	none
Cc1ccccc1CS(=O)(=O)Cc1ccc(C(=O)NCc2ccco2)o1	none
O=C1NCCCCC1Nc1ccc(N2C(=O)C3CCCCC3C2=O)cc1[N+](=O)[O-] (stereo not drawn)	none
CCN1CCN(CCCNC(=O)c2cc3cc4ccc(C)cc4nc3o2)CC1	none
CCN1/C(=C/c2ccc3cc(OC)ccc3[n+]2CC)Sc2ccc(Cl)cc21	none
CC1CCCC(C)N1C(=O)c1ccc2c(c1NCCO)C(=O)c1ccccc1C2=O (stereo not drawn)	none
CCOc1ccccc1C=Nc1sc2c(c1C(N)=O)CCCC2	none
Clc1ccc(Sc2c(-c3ccccc3)nc3ncccn23)cc1	14-3-3 PPI 39
CSc1cccc(NC(=O)CCc2nc(-c3ccccc3F)no2)c1	none
Cc1cccc(CCN=c2c([N+](=O)[O-])nn(-c3ccccc3)n2O)c1	none
CCN1C2=C(C(=O)CC(C)(C)C2)C(c2ccc(O)c(Cl)c2)C2=C1CC(C)(C)CC2=O	none
O=C(NCc1ccccn1)c1ccc(CS(=O)(=O)Cc2ccc(Cl)cc2)o1	none
CC1(C)CC(=O)C2=C(C1)OC1=C(C(=O)CC(C)(C)C1)C2c1ccc(-c2ccc([N+](=O)[O-])cc2Cl)o1	none
Cc1ccc(N=Cc2cc(Cl)cc([N+](=O)[O-])c2O)cc1Cl	14-3-3 PPI 42
CCCCCC(=O)c1c(O)c2ccccc2oc1=O	none
COc1ccc(-c2oc(NC(=O)C(F)(F)F)c(C#N)c2-c2ccc(OC)cc2)cc1	none
Cc1cc(=O)oc2c(CN3CCCCC3)c(O)c(Cl)cc12	none
CCN1CCN(Cc2c(O)c(Cl)cc3c(C)cc(=O)oc23)CC1	none
O=C(CCSc1nc2ccccc2s1)Nc1ccccc1Br	none
O=[N+]([O-])c1cc(Cc2ccccc2Cl)cc(C=Nc2ccc(N3CCOCC3)cc2)c1O	none
Cc1cc(=O)oc(C)c1C(=O)NCc1ccccc1Cl	none
Cc1nc(SCC(=O)O)c2c(=O)n(C)c(=O)n(C)c2n1	none
Cc1cccc(N2CCN(C(=O)c3ccc(SCc4cccnc4)c([N+](=O)[O-])c3)CC2C)c1 (stereo not drawn)	none
CCCSc1nnc2c(n1)OC(c1cccc(C)n1)Nc1ccccc1-2 (stereo not drawn)	none
Cc1cc(=O)oc2c(CN3CCC(C)CC3)c(O)c(Cl)cc12	14-3-3 PPI 60.5
CC(=O)Nc1ccc(S(=O)(=O)N2CCCCC2c2cccnc2)cc1 (stereo not drawn)	none
Cc1sc2c(c1C)c(=O)n(-c1ccc3c(c1)OCO3)c(=O)n2Cc1ccccc1F	none
CC(=O)Oc1ccccc1N1C(=O)c2ccccc2C1=O	none
c1ccc(-c2nnc(-c3ccccc3)o2)cc1	none
CC(Cc1ccc(O)c(O)c1)C(C)Cc1ccc(O)c(O)c1 (stereo not drawn)	14-3-3 PPI 60
COC(=O)CSc1ccc2c3c(cccc13)C(=O)c1ccccc1-2	none
Cc1cc(C=Nc2ccc(N3CCOCC3)cc2)c(O)c([N+](=O)[O-])c1	14-3-3 PPI 86
CCSCCOC(=O)C1=C(C)NC2=C(C(=O)CC(c3ccc(OC)cc3)C2)C1c1cccc([N+](=O)[O-])c1 (stereo not drawn)	none
Cc1c(NC(=O)COc2ccc(Oc3ccccc3)cc2)c(=O)n(-c2ccccc2)n1C	none
Cc1ccc2nc(-c3ccc(Cl)cc3)cc(C(=O)N3CCOCC3)c2c1	none
COc1ccc(-n2nc(C(=O)NCC(=O)Nc3ccc(F)cc3)c3ccccc3c2=O)c(OC)c1	none
CC(=O)OC1=C(C)C(=O)OC(c2ccc(Br)cc2)C1(C)C (stereo not drawn)	none
Cc1cc(=O)oc2c(CN(CC(C)C)CC(C)C)c(O)ccc12	none
O=c1cc(CNC2CCCCC2)c2ccccc2[nH]1	none
CSc1nnc2c(n1)OC(C1CC=C(C)CC1C)Nc1ccccc1-2 (stereo not drawn)	14-3-3 PPI 83
Cc1ccc2cc3cc(C(=O)NCCCN4CCN(C)CC4)oc3nc2c1	14-3-3 PPI 66
C=COCCN1CCOCC1	none
Cn1ncc([N+](=O)[O-])c1C(=O)NCC(=O)O	none
CCOc1ccc(N(C)S(=O)(=O)c2ccc3[nH]cc(C(=O)NCc4ccccc4)c(=O)c3c2)cc1	none
COc1ccc(C2C(C(=O)N3CCN(c4ccccc4OC)CC3)CCC(=O)N2c2ccc3c(c2)OCO3)cc1 (stereo not drawn)	none
O=C(CN1C(=O)c2ccc([N+](=O)[O-])cc2C1=O)Nc1ccc(O)cc1C(=O)O	14-3-3 PPI 37.2
CCOC(=O)c1ccc(NC2=CC(=NS(=O)(=O)c3cccs3)c3ccccc3C2=O)cc1	14-3-3 PPI 67
CCOC(=O)C1C(=O)CC(C)(O)C(C(=O)OCC)C1c1cccnc1 (stereo not drawn)	none
CCN1/C(=C/c2ccc3cc(OC)ccc3[n+]2CC)Sc2ccc(C)cc21	14-3-3 PPI 42
CCCSc1nnc2c(n1)OC(c1cc(OC)c(O)c(OC)c1)Nc1ccccc1-2 (stereo not drawn)	none
O=C(NCc1cccnc1)C1CCC(=O)N1CCc1ccccc1 (stereo not drawn)	none
NC(=O)CN1CCOCCOCCN(CC(N)=O)CCOCC1	none
COCCOC(=O)C1=C(C)NC2=C(C(=O)CC(c3ccc(Cl)cc3)C2)C1c1ccc(Br)cc1 (stereo not drawn)	none
CN1CCN(C(=O)c2ccc3c(c2)NC(=O)C(N2CCOCC2)S3)CC1 (stereo not drawn)	none
COc1ccc2c3c(cccc13)C(=O)c1ccccc1-2	14-3-3 PPI 32.5
CCCCSc1nnc2c(n1)OC(c1cccc(OC)c1OC)Nc1ccccc1-2 (stereo not drawn)	none
